High-throughput results (PubChem)
In the library only some 19% were active in any assay of this set; here they are far more common.
HepG2 viability: HepG2 cytotoxicity, counter-screen for TGF-b inhibitors | HepG2 CAGA-GFP viability, ATP luminescence, 18 h | Potency, µM (top dose mostly 46.1 µM), inactives show at the highest dose activity change, negative = cytotoxicity, actives largely listed as cytotoxic | 410,000 compounds, 0.76% hits; note: potency is the fitted concentration of half-maximal effect
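CellTiter-Glo luminescence gave cytotoxicity after 18 hours at 37 degrees C. The cells were HepG2 CAGA-GFP in 1% FBS DMEM, stimulated with 500 pg/mL TGF-beta after compound addition. %Activity was normalised to no-cell wells (complete cell-killing) and DMSO (no toxicity), and curves were fitted and classified.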
TDP1 cell CPT: growth inhibition of DT40 Tdp1-/-;hTDP1 cells with camptothecin (screen for TDP1 inhibitors); chicken DT40 Tdp1-/-;hTDP1 cells + 20 nM CPT, ATP luminescence, 48 h; Potency, µM (highest dose often 46.2 µM), inactives show at the top dose activity change, negative = growth inhibition, usual class: inhibitors; AID 686979; 420,000 compounds, 12% hits; note: potency is the fitted concentration of half-maximal effect; % is set by controls: 0 for no effect and ±100 for the full control effect; nearly all actives have a fitted effect of over 55% in size
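Chicken DT40 Tdp1-/- cells stably complemented with human TDP1 were seeded at 400 cells/well in medium containing 20 nM camptothecin, exposed to pin-transferred compounds, and grown at 37 °C for at least 48 hr. Viability was read as ATP luminescence.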
DT40 TDP1 no CPT: qHTS for Inhibitors of human tyrosyl-DNA phosphodiesterase 1 (TDP1): qHTS in cells in absence of CPT; DT40 Tdp1-/- hTDP1 cells, no CPT, ATP luminescence, 48 h; Potency, µM (series often up to 46.2 µM), for the others: at the top dose activity change, negative = growth inhibition, actives largely listed as inhibitors; 420,000 compounds, 15% hits; AID 686978, 2013; note: potency is the fitted concentration of half-maximal effect; % is set by controls: 0 for no effect and ±100 for the full control effect; nearly all actives have a fitted effect of over 55% in size
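Camptothecin absent (DMSO only). Human TDP1-complemented DT40 knockout cells, 400 cells/well, 37 °C for minimum 48 hr; ATP measured via CellTiter-Glo, 30 min dark incubation, luminescence.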
IL-1B inflam inh: inflammasome signaling inhibition, IL-1 beta readout; 360,000 compounds, 4.7% hits; activity change, % at 57.5 µM; THP-1 LPS/ATP IL-1B secretion, AlphaLISA, 16 h; active compounds read low; in the data active = activity change below about -50%; inconclusive = mostly about -30% to -49%; note: % is set by controls: 0 for no effect and ±100 for the full control effect
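THP-1 cells pretreated 1 hr with compounds (up to 57.5 uM final), then stimulated with LPS (250 ng/mL final) plus ATP (1.25 mM final); secreted IL-1B measured by AlphaLISA after 16 hr, decreased signal indicating inhibition.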
TGFb inhibitor: blocks TGF-b signaling | HepG2 CAGA-GFP TGF-b/SMAD3 reporter, GFP fluorescence, 18 h; TGF-beta stimulated, 500 pg/mL final | Potency, µM (series often up to 46.1 µM), for the others: at the top dose activity, negative = inhibition, actives largely listed as inhibitors | 410,000 compounds, 1.2% hits | AID 588855; note: potency is the fitted concentration of half-maximal effect; % is set by controls: 0 for no effect and ±100 for the full control effect; nearly all actives have a fitted effect of over 65% in size
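Read-out: total well GFP (ex488/em500-530) summed from mean per-cell fluorescence. Cells: HEPG2 CAGA-GFP, 1% FBS DMEM, 18 h at 37 degrees C with 500 pg/mL final TGF-beta. Unstimulated wells served as the full-inhibition control; stimulated DMSO wells = 0%.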
TDP1 inh: blocks human tyrosyl-DNA phosphodiesterase 1 | recombinant TDP1, AlphaScreen DNA substrate cleavage | Potency, µM (doses to about 130 µM), for the others: at the highest dose activity change, negative = inhibition, actives largely listed as inhibitors | 350,000 compounds, 0.28% hits; note: potency is the fitted concentration of half-maximal effect; % is set by controls: 0 for no effect and ±100 for the full control effect; nearly all actives have a fitted effect of over 40% in size
Target sequence (Q9NUW8 whole entry, looked up): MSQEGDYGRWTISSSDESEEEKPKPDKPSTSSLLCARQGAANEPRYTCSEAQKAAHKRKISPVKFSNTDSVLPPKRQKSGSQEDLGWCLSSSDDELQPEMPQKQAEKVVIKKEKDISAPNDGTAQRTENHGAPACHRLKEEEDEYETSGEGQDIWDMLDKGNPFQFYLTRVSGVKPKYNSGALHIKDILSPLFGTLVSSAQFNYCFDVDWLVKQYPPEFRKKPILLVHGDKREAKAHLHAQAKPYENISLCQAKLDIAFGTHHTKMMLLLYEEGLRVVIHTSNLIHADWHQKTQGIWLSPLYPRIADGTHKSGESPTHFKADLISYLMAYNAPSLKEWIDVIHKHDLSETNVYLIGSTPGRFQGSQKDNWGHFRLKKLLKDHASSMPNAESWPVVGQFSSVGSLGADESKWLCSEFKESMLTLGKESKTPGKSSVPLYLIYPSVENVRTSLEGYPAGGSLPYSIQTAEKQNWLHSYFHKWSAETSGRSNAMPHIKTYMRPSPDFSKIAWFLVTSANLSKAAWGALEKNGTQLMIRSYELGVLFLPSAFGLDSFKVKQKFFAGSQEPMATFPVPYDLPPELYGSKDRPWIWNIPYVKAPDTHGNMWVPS
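AlphaScreen read-out: signal falls as enzyme removes the 3' tyrosine-FITC from a 5'-biotinylated DNA oligo (15 nM, 5 min, RT). Enzyme was E. coli-made recombinant Tdp1 at 1 nM, exposed to compound for 15 min beforehand; beads 10 ug/ml, 10 min.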
Numbers without * were called inactive; ? = inconclusive; · = no result shown; [ ] = remark or other dose. Unless noted, calls come from the whole dose curve; as a rule, active = well fitted curve in the direction sought with a large enough effect; inconclusive = small, poorly fitted or top-dose-only effect, or another doubt; inactive = no such curve, though single readings can be large; an effect the other way counts as inactive or inconclusive.

SMILES	HepG2 viability	TDP1 cell CPT	DT40 TDP1 no CPT	IL-1B inflam inh	TGFb inhibitor	TDP1 inh
Cc1ccc(-c2nnc(Nc3cccc(O)c3)c3ccccc23)cc1S(=O)(=O)N1CCCCC1	-36.2%	18.4µM*	-102.0%	·	?	0.4%[12.3 µM]
Cc1ccccc1-c1nc(CS(=O)(=O)CC(=O)NCc2ccc(F)cc2)c(C)o1	-12.8%	?	?	-3.3	-5.9%	·
COc1ccc(C(=O)NC(=S)Nc2cccc(S(=O)(=O)N3CCOCC3)c2)cc1	-24.3%	5.8µM*	7.31µM*	-3.6	0.0%	3.7%
O=C1CN(C(=O)COc2ccc(Cl)c(Cl)c2)c2ccccc2N1	0.0%	-10.3%	-20.5%	-3.0	?	2.5%
NCCCCCN	·	·	·	·	·	6.9%
O=C(Nc1cnccn1)c1cccc(C(F)(F)F)c1	-18.2%	-8.8%	-15.0%	-18.4	22.1%	0.0%
CCOc1ccc(CC(=O)NCCc2csc(-c3ccc(Cl)cc3)n2)cc1	4.3%	?	16.4µM*	·	?	-3.0%
CCOC(=O)c1ccc(N2C(=O)c3n[nH]c(-c4cccs4)c3C2c2cccc(F)c2)cc1 (configuration not stated)	-95.6%	?	18.4µM*	·	?	-2.3%
Cc1cc(F)ccc1S(=O)(=O)NCC(c1ccco1)S(=O)(=O)c1cccs1 (configuration not stated)	-4.4%	?	?	·	?	0.0%
Cc1cccc(N2C(=O)c3cccc4c(N)ccc(c34)C2=O)c1	1.6%	?	-25.7%	-58.4*	183.7%	-5.1%
CCCCN(C)CC(O)Cn1cc(/C=C/C(=O)c2cccs2)c2ccccc21 (configuration not stated)	-104.7%	18.4µM*	?	-56.2*	?	0.0%
COc1ccc(C2C3C=CCC(c4cccc(-c5ccc(N(C)C)cc5)c4)C3C(=O)N2Cc2ccccc2)cc1Cl (configuration not stated)	10.2%	·	·	·	-0.6%	11.5%
O=C(Nc1ccc2c(c1)OCCO2)C(c1cc2ccccc2o1)N1CCC(Cc2ccccc2)CC1 (configuration not stated)	-36.8%	?	?	44.4	-22.5%	·
COC(=O)c1ccc2nc(-c3ccco3)c(Cc3ccc(C)cc3)n2c1	-0.2%	-97.7%	?	33.3	?	·
C[C@@]12C(=O)N(Cc3ccccc3)CC(=O)N1[C@H]1c3cc(Cl)ccc3OC[C@@H]1[C@@H]2c1ccccc1	-16.0%	?	18.4µM*	-27.9	-3.8%	2.2%
COc1ccccc1C(CNC(=O)C1CC(=O)N(Cc2ccccc2)C1)N1CCCC1 (configuration not stated)	-8.9%	-2.3%	4.61µM*	-8.2	-9.1%	1.3%
COc1cc(NC(=O)c2ccc(-c3nc(CSc4ccccc4)c(C)o3)cc2)cc(OC)c1	-19.5%	18.4µM*	14.6µM*	·	?	0.0%
N#CC1=C(N)CCC1	0.6%	-11.9%	-22.8%	·	2.5%	·
Cc1cccc(N2CCN(C(=O)c3cccn3-c3nnc(N4CCCCC4)s3)CC2)c1C	-51.5%	23.1µM*	23.1µM*	·	?	7.9%
Cc1ccc(NC(=O)Cn2nnc(-c3ccccc3)n2)c(C)c1	-2.6%	·	·	·	7.7%	-1.9%
CCOc1ccc(NC2SC(=O)N(Cc3ccccc3)C2=O)cc1 (configuration not stated)	5.7%	7.3%	-14.9%	·	-9.2%	-5.7%[12.3 µM]
C[C@H]1Cn2cnc(C(=O)Nc3cccc(Cl)c3)c2C(=O)N1	-30.2%	?	11.6µM*	-9.5	-0.5%	·
Cc1ccc(-c2noc(-c3ccc(N4CCOCC4)c([N+](=O)[O-])c3)n2)cc1	0.7%	-14.4%	20.6µM*	·	?	0.0%
CC(C)(C)n1ncc2c(=O)n(Cc3cccc(OC(F)F)c3)cnc21	-37.3%	·	·	·	-25.9%	·
O=S1(=O)N=C(Oc2cccc(C(F)(F)F)c2)c2ccccc21	·	·	·	·	·	1.7%
SMILES	HepG2 viability	TDP1 cell CPT	DT40 TDP1 no CPT	IL-1B inflam inh	TGFb inhibitor	TDP1 inh
CCNc1ccc(S(=O)(=O)NCCN(C)C)cc1[N+](=O)[O-]	-107.1%	0.4%	-6.9%	7.0	1.3%	2.7%
COc1cc(NC(=O)[C@@H](NC(=O)c2ccco2)C(C)C)c(OC)cc1NC(=O)c1ccccc1	8.1%	-5.9%	?	32.0	16.1%	0.0%
CCCS(=O)(=O)c1c(S(=O)(=O)CCC)c2c(N)cccn2c1C(=O)c1ccc(F)cc1	-19.8%	-26.7%	?	?	-7.7%	7.3%
CCn1c(=N)c(C(=O)NC2CCCCC2)cc2c(=O)n3cccc(C)c3nc21	-8.6%	3.3%	8.5%	·	-1.9%	·
CCn1cc(C(=O)N(C)Cc2ccccc2)c(=O)c2cc(S(=O)(=O)N3CCc4ccccc4C3)ccc21	-5.4%	?	?	·	?	2.3%
Cc1cc(C)nc(/N=C(\N)Nc2ccc3c(c2)OCCO3)n1	-20.8%	20.6µM*	?	-77.7*	-10.6%	-3.5%
O=C(NCCc1ccccc1)c1cc(Sc2cccc(Cl)c2)nc2ccccc12	-11.0%	?	16.4µM*	·	-4.9%	-5.2%
Cc1cccc(NC(=O)c2oc3ccc(S(=O)(=O)N(C)C4CCCCC4)cc3c2C)c1C	-3.2%	10.3µM*	8.2µM*	·	-7.4%	5.2%
O=C(N/N=C/c1cc(Br)ccc1OC(=O)c1ccc(Br)cc1)c1ccncc1	-31.5%	4.61µM*	6.51µM*	112.8	-25.5%	·
CN(CC(=O)Nc1cccc(F)c1)C(=O)c1ccc(OCc2cn3ccccc3n2)cc1	-9.4%	?	14.6µM*	-1.8	-2.4%	-17.8%
